Screening data as filed in PubChem BioAssay.
Rows were chosen to be rich in hits. Some 21% of all compounds tested hit in one or more screens of this group.
NS1 inh: qHTS Assay for Inhibitors of Influenza NS1 Protein Function; Potency, µM (series often up to 46.1 µM), without a hit: at the highest dose activity, positive = more growth; 0.4% of 270,000 active; AID 2326, 2010; calls by dose curve; note: potency is the fitted concentration of half-maximal effect; actives are rising curves; nearly all actives have a fitted effect of over 50% in size
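A cell-based growth assay was used: compounds that relieve NS1-induced slow growth of budding yeast raise OD600. Assay medium was yeast nitrogen base with ammonium sulphate and -URA supplement, pH 6.0, with 2% galactose.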
Cycloheximide cs: Cycloheximide Counterscreen for Small Molecule Inhibitors of Shiga Toxin. cell reporter, cycloheximide protein synthesis inhibition counterscreen. max response, %. 12% of 300,000 active. AID 2314, 2010; in the data active = max response mostly above about 13%, no sharp cut-off; inactive = mostly below about 14%; note: read at 38.3 µM for the half of the compounds with a filed dose; 0% is about no effect
Pf growth 48h: Primary qHTS for delayed death inhibitors of the malarial parasite plastid, 48 hour incubation; P. falciparum luciferase growth in erythrocytes, 48 h; Potency, µM (top dose mostly 28.7 µM), inactives show at the highest dose activity change, negative = inhibition, most hits filed as inhibitors; 5.9% of 310,000 active; AID 504832, 2011; note: potency is the fitted concentration of half-maximal effect; % is set by controls: 0 for no effect and ±100 for the full control effect
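Read-out is firefly luciferase luminescence from an integrated reporter in P. falciparum, so falling signal marks reduced parasite growth. Infected erythrocytes were at 2% hematocrit and 0.1% parasitemia (final) in Albumax-supplemented RPMI 1640.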
Pf growth 96h: Primary qHTS for delayed death inhibitors of the malarial parasite plastid, 96 hour incubation; AID 504834, 2011; P. falciparum luciferase reporter growth, 96 h; Potency, µM (titrated, usually from 28.7 µM), inactives show top-dose activity change, negative = inhibition, usual class: inhibitors; 6.9% of 320,000 active; note: potency is the fitted concentration of half-maximal effect; % is set by controls: 0 for no effect and ±100 for the full control effect
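Erythrocytes infected with luciferase-expressing P. falciparum were dispensed at 2% hematocrit and 0.05% parasitemia (final), then incubated with compounds 96 hours at 37 C in 5% CO2. Luminescence after detection reagent addition reported growth.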
Shiga inhibitor: A qHTS for Small Molecule Inhibitors of Shiga Toxin | Vero cells, Shiga toxin protein synthesis inhibition reporter | inhibition, % at 38.7 µM | 9.2% of 290,000 active | AID 2315, 2010; in the data active = inhibition mostly above about 28%, no sharp cut-off; inactive = mostly below about 43%; note: 0% is about no effect
SARS PLpro yeast: qHTS of Yeast-based Assay for SARS-CoV PLP; S. cerevisiae expressing SARS-CoV PLpro, growth rescue; Potency, µM (series often up to 32.9 µM), for the others: top-dose activity, positive = growth rescue, most hits filed as activators; 0.19% of 330,000 active; AID 485353, 2010; calls by dose curve; note: potency is the fitted concentration of half-maximal effect; 0% is about no effect; nearly all actives have a fitted effect of over 55% in size
* hit, by the source's call; ? = inconclusive; . = no result shown; [ ] = remark or other dose. Unless noted, calls come from the whole dose curve; as a rule, active = well fitted inhibition curve with a large enough effect; inconclusive = small, poorly fitted or top-dose-only effect, or another doubt; inactive = no such curve, though single readings can be large or run the other way.

SMILES	NS1 inh	Cycloheximide cs	Pf growth 48h	Pf growth 96h	Shiga inhibitor	SARS PLpro yeast
Cc1ccccc1OCc1nnc(SCC(=O)Nc2ccc3nc(SCC(=O)Nc4ccccc4)sc3c2)n1C	2%	11	13µM*	10µM*	23	5%
COc1ccc(N2CCN(C(=O)CSc3ncccc3-c3nc4ccccc4[nH]3)CC2)cc1	-19%	21*	-17%	?	24	9%
CN(CCCC1CCCC1)C(=O)c1cc(COc2ccc(F)cc2F)on1	-8%	22*	-10%	6%	58*	-2%
Cc1c(C(=O)N(CC(C)C)c2c(N)n(Cc3ccccc3)c(=O)[nH]c2=O)sc2nc3n(c(=O)c12)CCC3	.	.	8.3µM*	?	.	2%
Cc1ccc2nc(NC(=O)CCCC(=O)O)sc2c1	3%	-3	-39%[1.15 µM]	?	6	0%
COc1cccc(C(=O)Nc2ccccc2N2CCN(C(=O)c3ccccc3)CC2)c1	.	.	.	.	.	-5%
O=C(COc1ccccc1[N+](=O)[O-])N(C1CCCCC1)C1CCS(=O)(=O)C1 (stereo unspecified)	.	.	-8%	20%	.	2%
O=C1/C(=C/c2ccccn2)SC(=S)N1Cc1ccccc1	6%	0	9%	2%	-5	1%
CCCCCCCCCCCCCC[N+](C)(C)Cc1ccccc1	.	.	1.7µM*	2.7µM*	.	.
CCOc1cc(/C=C(/C#N)c2nc3ccccc3[nH]2)ccc1Oc1ccc([N+](=O)[O-])cn1	9%	11*	?	2.3µM*	17	-1%
COc1ccccc1OCC(=O)N/N=C/c1cccc2cccnc12	-34%	-4	3%	13µM*	-9	-8%
COC(=O)N1C(=O)[C@@](c2ccccc2)(C2CCCC2)N1C(=O)OC	-7%	18*	24%	49%	14	.
Cc1cc(NC(=O)c2ccc3nc(-c4ccccc4)c(-c4ccccc4)nc3c2)no1	-14%	1	5.2µM*	4.7µM*	-9	-6%
COc1ccc(NC(=O)CSc2nnc(Cn3cnc4ccccc43)o2)cc1	.	9	?	-33%	-19	0%
CCOc1ccc2nc(SCc3ccc(F)cc3)sc2c1	-19%	37*	33%	0%	36*	-19%
COCCNC(C(=O)Nc1ccc(C)cc1[N+](=O)[O-])c1ccccc1 (stereo unspecified)	.	28*	39%	36%	38	-7%
COCCCNC(=O)c1ccc(CS(=O)(=O)c2ccc(Br)cc2)o1	-2%	0	.	19%	-9	-1%
CCOc1ccc(NC(=O)CN(C)C(=O)CC2CCCCC2)cc1OCC	.	.	?	?	.	-7%
O=C1C2CCCN2C(=S)N1c1ccc(Cl)cc1 (stereo unspecified)	8%	-3	15%	-20%	4	-3%
CCC(CC)C(=O)Nc1cccc(/C(C)=N/NC(=O)c2ccccc2Cl)c1	4%	16*	.	?	30	4%
CC1(C)CC(NC(=O)c2ccc(-c3ccc([N+](=O)[O-])cc3)o2)CC(C)(C)N1	5%	1	10µM*	?	24	3%
Cc1ccc(S(=O)(=O)N2CCCC2C(=O)NCc2ccc3c(c2)OCO3)cc1 (stereo unspecified)	0%	10	?	?	-8	1%
CC(OC(=O)c1cc2ccccc2cc1O)C(=O)Nc1ccc(S(N)(=O)=O)cc1 (stereo unspecified)	1%	-1	0%	20%	-9	0%
Cc1ccc(CNC(=S)NC2CCC(C(C)(C)C)CC2)cc1 (stereo unspecified)	?	-1	9.3µM*	12µM*	-18	-5%
CCC(C)C(=O)N[C@@H](c1ccccc1)[C@@H](O)C(=O)O[C@H]1C[C@@]2(O)[C@@H](OC(=O)c3ccccc3)C3[C@](C)(C(=O)[C@H](OC(C)=O)C(=C1C)C2(C)C)[C@@H](O)C[C@H]1OC[C@@]31OC(C)=O (stereo partly specified)	-47%	-2	0.47µM*	0.23µM*	-1	-3%
SMILES	NS1 inh	Cycloheximide cs	Pf growth 48h	Pf growth 96h	Shiga inhibitor	SARS PLpro yeast
C=CCN1C(=O)c2ccc(C(=O)N(C)CC(=O)Nc3ccccc3Br)cc2C1=O	5%	-2	2%	1%	-7	5%
CCC1/C(=N\O)CC(c2ccco2)NC1c1ccco1 (stereo unspecified)	?	-1	27%	27%	13	-3%
CC1CN=C(Nc2ccc(N(C)C)cc2)S1 (stereo unspecified)	3%	-5	17%	2.1µM*	-2	2%
CCN(c1ccccc1)S(=O)(=O)c1cc([N+](=O)[O-])ccc1N	2%	28*	46%	5%	58*	0%
CC(C)C(=O)NC(c1ccccc1Cl)c1c(O)ccc2ccccc12 (stereo unspecified)	1%	-6	9.3µM*	4.7µM*	-14	1%
Cn1nc(C(=O)NCCc2ccc(S(N)(=O)=O)cc2)c2ccccc2c1=O	5%	-3	34%	18%	-7	0%
